Assay results: PubChem BioAssay AID1159580 (chemical genetic matrix, 2015)
Screen size: about 5,500 compounds; about 2,000 (36%) were called active. About 18% were inconclusive and are not listed. No stated cut-off is given here; in the data, active means normalized growth mostly below about 0.91 (no sharp cut-off); inconclusive means no clear call, values can overlap the other calls; inactive means mostly above about 0.92. The list shows a part of the results.

Experiment: chemical genetic growth profiling, strain panel (AID 1159580);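 further: tested at 20 µM; growth read once vehicle control cultures reached saturation at 30 °C; 1 = growth at the plate median or of vehicle wells; lower values mean less growth of the strain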
Conditions: growth OD

Measured: normalized growth

Cc1cc(O)c(C)c(O)c1C(=O)O
inactive: S. cerevisiae deletion strains, locus YJR066W, strain TOR1, active compounds read low 0.948 | S. cerevisiae deletion strains, locus YKL009W, strain mrt4, active compounds read low 1.01 | S. cerevisiae deletion strains, locus YKL068W, active compounds read low 0.982 | S. cerevisiae deletion strains, locus YKL085W, strain MDH1 (second series), active compounds read low 0.997 | S. cerevisiae deletion strains, locus YKL085W, strain MDH1, active compounds read low 0.997 | S. cerevisiae deletion strains, locus YKL160W, strain elf1, active compounds read low 1.02 | S. cerevisiae deletion strains, locus YKR001C, strain vps1, active compounds read low 0.971 | S. cerevisiae deletion strains, locus YKR026C, strain gcn3, active compounds read low 0.983 | S. cerevisiae deletion strains, locus YKR091W, strain srl3, active compounds read low 0.99 | S. cerevisiae deletion strains, locus YLL001W, strain dnm1, active compounds read low 1.01 | S. cerevisiae deletion strains, locus YLL026W, active compounds read low 1 | S. cerevisiae deletion strains, locus YLL041C, strain sdh2, active compounds read low 0.999 | S. cerevisiae deletion strains, locus YLR027C, strain aat2, active compounds read low 0.983 | S. cerevisiae deletion strains, locus YLR039C, strain RIC1, active compounds read low 0.982 | S. cerevisiae deletion strains, locus YLR058C, strain SHM2, active compounds read low 1.01 | S. cerevisiae deletion strains, locus YLR102C, strain apc9, active compounds read low 0.987 | S. cerevisiae deletion strains, locus YLR113W, strain HOG1, active compounds read low 0.99 | S. cerevisiae deletion strains, locus YLR221C, strain rsa3, active compounds read low 0.991 | S. cerevisiae deletion strains, locus YLR258W, strain gsy2, active compounds read low 0.994 | S. cerevisiae deletion strains, locus YLR262C, strain YPT6 (second series), active compounds read low 0.944 | S. cerevisiae deletion strains, locus YLR262C, strain YPT6, active compounds read low 0.972 | S. cerevisiae deletion strains, locus YLR268W, strain sec22, active compounds read low 1.01 | S. cerevisiae deletion strains, locus YLR320W, strain mms22, active compounds read low 0.983 | S. cerevisiae deletion strains, locus YLR342W, strain FKS1 (second series), active compounds read low 0.972 | S. cerevisiae deletion strains, locus YLR342W, strain FKS1, active compounds read low 0.977 | S. cerevisiae deletion strains, locus YLR357W, strain rsc2, active compounds read low 0.956 | S. cerevisiae deletion strains, locus YLR370C, strain arc18, active compounds read low 0.988 | S. cerevisiae deletion strains, locus YLR371W, strain rom2, active compounds read low 1 | S. cerevisiae deletion strains, locus YLR384C, strain iki3, active compounds read low 0.998 | S. cerevisiae deletion strains, locus YLR418C, strain cdc73, active compounds read low 0.943 | S. cerevisiae deletion strains, locus YML016C, strain PPZ1, active compounds read low 0.924 | S. cerevisiae deletion strains, locus YML032C, strain rad52, active compounds read low 1.03 | S. cerevisiae deletion strains, locus YML120C, strain ndi1, active compounds read low 0.975 | S. cerevisiae deletion strains, locus YML124C, strain tub3, active compounds read low 0.989 | S. cerevisiae deletion strains, locus YMR058W, strain fet3, active compounds read low 0.974 | S. cerevisiae deletion strains, locus YMR078C, strain ctf18, active compounds read low 0.984 | S. cerevisiae deletion strains, locus YMR125W, strain sto1, active compounds read low 0.982 | S. cerevisiae deletion strains, locus YMR129W, active compounds read low 0.996 | S. cerevisiae deletion strains, locus YMR205C, strain PFK2, active compounds read low 0.977 | S. cerevisiae deletion strains, locus YMR223W, strain ubp8, active compounds read low 0.988 | S. cerevisiae deletion strains, locus YMR231W, strain pep5, active compounds read low 0.985 | S. cerevisiae deletion strains, locus YMR263W, strain SAP30, active compounds read low 1.02 | S. cerevisiae deletion strains, locus YMR307W, strain GAS1, active compounds read low 1.01 | S. cerevisiae deletion strains, locus YNL067W, strain RPL9B, active compounds read low 0.979 | S. cerevisiae deletion strains, locus YNL071W, strain lat1, active compounds read low 0.994 | S. cerevisiae deletion strains, locus YNL153C, strain GIM3, active compounds read low 0.988 | S. cerevisiae deletion strains, locus YNL183C, strain NPR1, active compounds read low 0.972 | S. cerevisiae deletion strains, locus YNL209W, strain ssb2, active compounds read low 0.986 | S. cerevisiae deletion strains, locus YNL233W, strain BNI4, active compounds read low 0.998 | S. cerevisiae deletion strains, locus YNL248C, strain rpa49, active compounds read low 0.996 | S. cerevisiae deletion strains, locus YNL250W, strain rad50, active compounds read low 0.946 | S. cerevisiae deletion strains, locus YNL271C, strain bni1, active compounds read low 0.969 | S. cerevisiae deletion strains, locus YNL298W, strain CLA4, active compounds read low 0.98 | S. cerevisiae deletion strains, locus YNL307C, strain MCK1, active compounds read low 0.98 | S. cerevisiae deletion strains, locus YNL322C, strain KRE1 (second series), active compounds read low 0.965 | S. cerevisiae deletion strains, locus YNL322C, strain KRE1, active compounds read low 1 | S. cerevisiae deletion strains, locus YNR049C, strain mso1, active compounds read low 0.983 | S. cerevisiae deletion strains, locus YNR052C, strain pop2, active compounds read low 0.966 | S. cerevisiae deletion strains, locus YOL012C, strain htz1 0.903 | S. cerevisiae deletion strains, locus YOL147C, strain pex11, active compounds read low 1.01 | S. cerevisiae deletion strains, locus YOR001W, strain rrp6, active compounds read low 1 | S. cerevisiae deletion strains, locus YOR061W, strain CKA2, active compounds read low 1.01 | S. cerevisiae deletion strains, locus YOR069W, strain VPS5, active compounds read low 0.99 | S. cerevisiae deletion strains, locus YOR070C, strain gyp1, active compounds read low 0.989 | S. cerevisiae deletion strains, locus YOR080W, strain dia2, active compounds read low 0.974 | S. cerevisiae deletion strains, locus YOR083W, strain WHI5, active compounds read low 1.03 | S. cerevisiae deletion strains, locus YOR106W, strain vam3, active compounds read low 0.972 | S. cerevisiae deletion strains, locus YOR136W, strain idh2, active compounds read low 0.986 | S. cerevisiae deletion strains, locus YOR144C, strain elg1, active compounds read low 0.986 | S. cerevisiae deletion strains, locus YOR184W, strain ser1, active compounds read low 1.05 | S. cerevisiae deletion strains, locus YOR231W, strain MKK1, active compounds read low 1.03 | S. cerevisiae deletion strains, locus YOR265W, strain rbl2, active compounds read low 1 | S. cerevisiae deletion strains, locus YOR270C, strain vph1, active compounds read low 0.802 | S. cerevisiae deletion strains, locus YOR290C, strain snf2, active compounds read low 0.956 | S. cerevisiae deletion strains, locus YOR316C, strain cot1, active compounds read low 0.977 | S. cerevisiae deletion strains, locus YPL051W, strain arl3, active compounds read low 1.02 | S. cerevisiae deletion strains, locus YPL055C, strain LGE1, active compounds read low 1.01 | S. cerevisiae deletion strains, locus YPL078C, strain atp4, active compounds read low 1 | S. cerevisiae deletion strains, locus YPL106C, strain sse1, active compounds read low 0.926 | S. cerevisiae deletion strains, locus YPL240C, strain hsp82, active compounds read low 1 | S. cerevisiae deletion strains, locus YPL256C, strain CLN2, active compounds read low 1.03 | S. cerevisiae deletion strains, locus YPR119W, strain clb2, active compounds read low 0.997 | S. cerevisiae deletion strains, locus YPR141C, strain kar3, active compounds read low 0.973 | S. cerevisiae deletion strains, locus YPR163C, strain tif3, active compounds read low 0.969 | S. cerevisiae deletion strains, locus YPR167C, strain met16, active compounds read low 0.972 | S. cerevisiae deletion strains, strain wtn01, active compounds read low 1.01 | S. cerevisiae strains, strain wild type, active compounds read low 1
